Assay [1] can be described thus: P-glycoprotein substrates identified in KB-8-5-11 adenocarcinoma cell line, qHTS therapeutic library screen (AID 1346987). Note: nearly all actives have a fitted effect of over 65% in size. Note: potency is the fitted concentration of half-maximal effect. The method, boiled down: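 Luminescence from CellTiter-Glo, read 5 min after addition, quantified survival of KB-8-5-11 (P-gp-overexpressing) cells exposed to compounds for 72 h. AC50 was derived from concentration-response curves.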
(In general: Quantitative high-throughput screening tests each substance at several concentrations.)

In assay [2] the target is Atrial natriuretic peptide receptor 1 (Homo sapiens) (UniProt P16066). The experiment in a line: Natriuretic polypeptide receptor (hNpr1) antagonism - Pilot screen (AID 1347049; calls by dose curve;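 note: HEK293 cells with hNpr1 and GloSensor cGMP luciferase stimulated by 0.1 nM hNppA; agonist-evoked cGMP luminescence read 20 min after hNppA addition; series mostly up to about 58 µM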). The method, boiled down: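 Receptor antagonism read as cGMP-dependent luminescence in hNpr1/pGS-40F HEK293 cells: pre-read after 30 min compound exposure, post-read 20 min after hNppA agonist at 0.1 nM final, all at room temperature, protected from light; A-71915 titration as control.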
Atrial natriuretic peptide receptor 1 (Homo sapiens), sequence (P16066 whole entry, looked up): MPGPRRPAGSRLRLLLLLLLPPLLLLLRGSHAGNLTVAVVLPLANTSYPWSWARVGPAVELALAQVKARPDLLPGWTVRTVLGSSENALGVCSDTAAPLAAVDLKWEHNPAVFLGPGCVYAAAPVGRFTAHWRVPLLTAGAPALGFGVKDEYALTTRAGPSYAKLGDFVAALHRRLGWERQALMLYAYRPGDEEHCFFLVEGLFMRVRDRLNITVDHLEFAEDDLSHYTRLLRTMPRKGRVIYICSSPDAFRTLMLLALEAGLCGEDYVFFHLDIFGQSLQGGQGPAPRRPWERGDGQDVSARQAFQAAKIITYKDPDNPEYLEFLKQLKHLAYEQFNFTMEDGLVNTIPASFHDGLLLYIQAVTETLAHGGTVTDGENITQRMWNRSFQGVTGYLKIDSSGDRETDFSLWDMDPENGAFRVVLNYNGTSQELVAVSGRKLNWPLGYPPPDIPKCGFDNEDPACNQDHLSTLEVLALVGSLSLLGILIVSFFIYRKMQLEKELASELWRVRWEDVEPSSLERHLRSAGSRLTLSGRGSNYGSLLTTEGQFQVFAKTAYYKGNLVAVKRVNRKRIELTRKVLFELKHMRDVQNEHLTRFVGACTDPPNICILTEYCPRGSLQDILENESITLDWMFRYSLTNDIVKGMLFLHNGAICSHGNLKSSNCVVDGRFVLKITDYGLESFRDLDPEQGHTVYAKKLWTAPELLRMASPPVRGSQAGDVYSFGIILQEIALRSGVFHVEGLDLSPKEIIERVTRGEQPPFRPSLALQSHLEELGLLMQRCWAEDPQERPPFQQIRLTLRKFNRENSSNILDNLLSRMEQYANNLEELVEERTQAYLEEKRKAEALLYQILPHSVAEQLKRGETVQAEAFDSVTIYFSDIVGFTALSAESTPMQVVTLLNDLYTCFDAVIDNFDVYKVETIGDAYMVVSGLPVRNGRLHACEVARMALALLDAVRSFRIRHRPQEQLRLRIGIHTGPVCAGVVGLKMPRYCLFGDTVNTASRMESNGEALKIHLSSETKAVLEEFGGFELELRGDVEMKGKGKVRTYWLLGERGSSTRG

Assay [3] has as its target Atrial natriuretic peptide receptor 2 (Homo sapiens) (UniProt P20594). Briefly: Natriuretic polypeptide receptor (hNpr2) antagonism - Pilot subtype selectivity assay (AID 1347050; calls by dose curve). The method, boiled down:
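Antagonist mode: compounds (LOPAC1280, seven 1:5 dilutions) added 30 min before 1 nM hNppC stimulation of hNpr2-HEK293 cGMP-sensor cells; luminescence read before and 20 min after agonist at ambient temperature.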

Assay [4] can be described thus: NS1 protein of Zika virus - qHTS assay to identify small molecule inhibitors in human HEK 293 cells (AID 1347053). Note: series mostly up to about 46 µM; nearly all actives have a fitted effect of over 55% in size. Put shortly:
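Readout was TR-FRET using paired anti-NS1 antibodies after 24 h infection of HEK 293 cells with ZIKV MR766 (MOI = 0.5). Compound preceded virus by 1 h; reduced signal reflects lower NS1 expression.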

The target of assay [5] is T1, Tyrosine-protein phosphatase non-receptor type substrate 1 (Homo sapiens) + Leukocyte surface antigen CD47 (Homo sapiens) (UniProt P78324+Q08722). The experiment in a line: CD47-SIRPalpha protein protein interaction - LANCE assay qHTS validation (AID 1347057; active = well fitted curve in the direction sought with a large enough effect in the signal ratio, with a control signal flat, not every such curve was filed as active; the % refers to the signal ratio; note: series mostly up to about 38 µM). Put shortly: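 Inhibition of soluble CD47/SIRPalpha ectodomain association by titrated compounds, measured as 665/615 nm time-resolved FRET ratio after sequential 30 min room-temperature incubations.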
T1 sequence (P78324 whole entry, looked up, the tested form may be a part): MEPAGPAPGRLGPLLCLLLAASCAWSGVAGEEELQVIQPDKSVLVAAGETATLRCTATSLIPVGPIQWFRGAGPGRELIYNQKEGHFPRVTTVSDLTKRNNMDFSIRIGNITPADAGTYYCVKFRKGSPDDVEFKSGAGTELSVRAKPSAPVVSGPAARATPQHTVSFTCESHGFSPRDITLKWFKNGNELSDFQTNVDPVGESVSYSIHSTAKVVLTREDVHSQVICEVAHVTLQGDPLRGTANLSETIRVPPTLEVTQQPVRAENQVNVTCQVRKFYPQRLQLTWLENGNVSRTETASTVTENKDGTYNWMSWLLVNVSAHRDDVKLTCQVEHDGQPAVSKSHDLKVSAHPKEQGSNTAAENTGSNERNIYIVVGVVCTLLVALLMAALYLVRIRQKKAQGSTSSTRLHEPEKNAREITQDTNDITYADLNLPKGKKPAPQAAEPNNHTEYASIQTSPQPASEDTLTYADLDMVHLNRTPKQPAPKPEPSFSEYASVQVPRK
T1 sequence (Q08722 whole entry, looked up, the tested form may be a part): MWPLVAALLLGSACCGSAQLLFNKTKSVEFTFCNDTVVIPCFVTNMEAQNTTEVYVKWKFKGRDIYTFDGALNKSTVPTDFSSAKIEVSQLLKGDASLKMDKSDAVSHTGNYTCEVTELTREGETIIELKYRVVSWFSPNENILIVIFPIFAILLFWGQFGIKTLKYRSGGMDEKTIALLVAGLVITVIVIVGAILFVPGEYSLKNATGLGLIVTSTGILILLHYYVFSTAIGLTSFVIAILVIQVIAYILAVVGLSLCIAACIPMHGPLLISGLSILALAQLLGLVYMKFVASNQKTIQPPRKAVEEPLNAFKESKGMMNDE

Assay [6] concerns the target T1, Tyrosine-protein phosphatase non-receptor type substrate 1 (Homo sapiens) + Leukocyte surface antigen CD47 (Homo sapiens). The experiment in a line: CD47-SIRPalpha protein protein interaction - HTRF assay qHTS validation (AID 1347058; active = well fitted curve in the direction sought with a large enough effect in the signal ratio, not every such curve was filed as active; the % refers to the signal ratio; note: series mostly up to about 38 µM). Put shortly:
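Soluble extracellular domains (6His-CD47, Avi-tag-biotinylated SIRPalpha) in PBS pH 7.4 with 0.05% IGEPAL CA-630. Compounds were preincubated 30 min at RT with CD47 and anti-His-Eu, then SIRPalpha and SAV-XL665 were added. TR-FRET 665/615 ratio.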

For assay [7] the target is unchanged. Briefly: CD47-SIRPalpha protein protein interaction - Alpha assay qHTS validation (AID 1347059).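 Note: bead proximity luminescence from CD47 binding SIRPalpha after compound preincubation with SIRPalpha.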 The method, boiled down:
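AlphaScreen signal between CD47-His (12.5 nM) and biotin-SIRPalpha (25 nM) soluble extracellular domains, bead-captured via Ni-NTA and streptavidin. Compounds, in 7-point titrations, met SIRPalpha 30 min before CD47; PBS pH 7.4 with 0.05% IGEPAL.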

In assay [8] the target is Parathyroid hormone/parathyroid hormone-related peptide receptor (Homo sapiens) (UniProt Q03431). Briefly: qHTS for PTHR1 Agonists: Optimization Screen against the NCGC LOPAC library (AID 1347079).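 Note: GloSensor cAMP luminescence in HEK-293 GP2 cells expressing human PTHR1 with IBMX.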 Put shortly:
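HEK-293 GP2 cells, PTHR1 + GloSensor cAMP; 3000 cells/well, o/n. Luciferin + IBMX 0.5mM each (stock), 1 hr 37C. Cpd titration, 1 hr 37C. Lum after 15 min RT. Ctrl M-PTH(1-15) top 10uM.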

The nature of assay [9]: qHTS for Inhibitors of the Functional Ribonucleoprotein Complex (vRNP) of Lassa (LASV) Arenavirus: LASV Primary Screen - GLuc reporter signal (AID 1347082; calls by dose curve; tested in HEK293 reporter line; note: nearly all actives have a fitted effect of over 60% in size; note: potency is the fitted concentration of half-maximal effect).
A short description of assay [10]: qHTS for Inhibitors of the Functional Ribonucleoprotein Complex (vRNP) of Lassa (LASV) Arenavirus: Viability assay - alamar blue signal for LASV Primary Screen (AID 1347083; calls by dose curve; tested in HEK293 reporter line; note: series mostly up to about 57 µM; nearly all actives have a fitted effect of over 80% in size).
Assay [11] in a line: qHTS for Inhibitors of the Functional Ribonucleoprotein Complex (vRNP) of Lymphocytic Choriomeningitis Arenaviruses (LCMV): Viability assay - alamar blue signal for LCMV Primary Screen (AID 1347085; calls by dose curve; tested in HEK293 reporter line; note: series mostly up to about 57 µM; nearly all actives have a fitted effect of over 80% in size).
Assay [12] concerns the target Nucleoprotein (Lymphocytic choriomeningitis virus (strain Armstrong)) (UniProt P09992). The experiment in a line: qHTS for Inhibitors of the Functional Ribonucleoprotein Complex (vRNP) of Lymphocytic Choriomeningitis Arenaviruses (LCMV): LCMV Primary Screen - GLuc reporter signal (AID 1347086; calls by dose curve; note: nearly all actives have a fitted effect of over 70% in size; note: potency is the fitted concentration of half-maximal effect).
A short description of assay [13]: qHTS of pediatric cancer cell lines to identify multiple opportunities for drug repurposing: Primary screen for DAOY cells (AID 1347090). Note: nearly all actives have a fitted effect of over 55% in size. Note: potency is the fitted concentration of half-maximal effect. The method, boiled down:
(§1)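 Cell viability, CellTiter-Glo luminescence; 500-1,000 cells/well, 8- or 11-point titration, 48 h compound exposure at 37 degrees C, 5% CO2. Controls: DMSO neutral, bortezomib 2.3 µM final as positive.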

Assay [14] is described as follows: qHTS of pediatric cancer cell lines to identify multiple opportunities for drug repurposing: Primary screen for A673 cells (AID 1347092). Note: nearly all actives have a fitted effect of over 45% in size. Note: potency is the fitted concentration of half-maximal effect. The method, boiled down:
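Cells are plated, rested 5 h, dosed by pintool, incubated 48 h, then lysed with CellTiter-Glo and read by luminescence. DMSO is the neutral control; bortezomib at 2.3 uM final is the positive control.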

Assay [15] can be described thus: P-glycoprotein substrates identified in KB-3-1 adenocarcinoma cell line, qHTS therapeutic library screen (AID 1346986). Note: nearly all actives have a fitted effect of over 60% in size. Put shortly: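 Viability read by CellTiter-Glo after 72 h compound exposure in dose-response of KB-3-1 and KB-8-5-11 (P-gp-high) cells. Hits needed AC50 < 10 uM, >50% maximum response and curve class -1.1 to -2.4. Cherry-picks retested ± tariquidar, including pcDNA/MDR-19 HEK-293 pair.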

A short description of assay [16]: Natriuretic polypeptide receptor (hNpr1) antagonism - Pilot counterscreen GloSensor control cell line (AID 1347045; calls by dose curve; note: series mostly up to about 38 µM). The method, boiled down: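 Cells were first seeded and incubated overnight at 37C, then loaded with 2% GloSensor substrate for 2 h. Compounds were added for 30 min at room temperature, followed by a baseline read, 50 uM SNP and a final read after 20 min.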
A general note: Counterscreens check selectivity or assay interference.

Assay [17] can be described thus: qHTS of pediatric cancer cell lines to identify multiple opportunities for drug repurposing: Primary screen for TC32 cells (AID 1347089). Note: nearly all actives have a fitted effect of over 60% in size. Note: potency is the fitted concentration of half-maximal effect. Put shortly: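 Measured quantity: luminescence from CellTiter-Glo, reflecting metabolically active TC32 cells following 48 h of compound. Curves came straight from multi-point titrations, with 8 or 11 points in primary and 11 in confirmatory screening.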

Assay [18] can be described thus: qHTS of pediatric cancer cell lines to identify multiple opportunities for drug repurposing: Primary screen for SJ-GBM2 cells (AID 1347091). Note: potency is the fitted concentration of half-maximal effect. Put shortly:
as §1

The nature of assay [19]: qHTS of pediatric cancer cell lines to identify multiple opportunities for drug repurposing: Primary screen for SK-N-MC cells (AID 1347093). Note: potency is the fitted concentration of half-maximal effect. Put shortly: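 Metabolically active cells were quantified by ATP-dependent luminescence (CellTiter-Glo, 15 min at room temperature) following 48 h treatment. Cells had been plated at 500-1,000 per well and settled for 5 h beforehand.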

“And” between values parts separate entries of the source, which are not always exact repeats. Equal values may be shown once. Inconclusive results are not listed. The source made the active and inactive calls. Unless noted, calls come from the whole dose curve; as a rule, active = well fitted curve in the direction sought with a large enough effect; inconclusive = small, poorly fitted or top-dose-only effect, or another doubt; inactive = no such curve, though single readings can be large; an effect the other way counts as inactive or inconclusive.

Atrial natriuretic peptide receptor 2 (Homo sapiens), sequence (P20594 whole entry, looked up): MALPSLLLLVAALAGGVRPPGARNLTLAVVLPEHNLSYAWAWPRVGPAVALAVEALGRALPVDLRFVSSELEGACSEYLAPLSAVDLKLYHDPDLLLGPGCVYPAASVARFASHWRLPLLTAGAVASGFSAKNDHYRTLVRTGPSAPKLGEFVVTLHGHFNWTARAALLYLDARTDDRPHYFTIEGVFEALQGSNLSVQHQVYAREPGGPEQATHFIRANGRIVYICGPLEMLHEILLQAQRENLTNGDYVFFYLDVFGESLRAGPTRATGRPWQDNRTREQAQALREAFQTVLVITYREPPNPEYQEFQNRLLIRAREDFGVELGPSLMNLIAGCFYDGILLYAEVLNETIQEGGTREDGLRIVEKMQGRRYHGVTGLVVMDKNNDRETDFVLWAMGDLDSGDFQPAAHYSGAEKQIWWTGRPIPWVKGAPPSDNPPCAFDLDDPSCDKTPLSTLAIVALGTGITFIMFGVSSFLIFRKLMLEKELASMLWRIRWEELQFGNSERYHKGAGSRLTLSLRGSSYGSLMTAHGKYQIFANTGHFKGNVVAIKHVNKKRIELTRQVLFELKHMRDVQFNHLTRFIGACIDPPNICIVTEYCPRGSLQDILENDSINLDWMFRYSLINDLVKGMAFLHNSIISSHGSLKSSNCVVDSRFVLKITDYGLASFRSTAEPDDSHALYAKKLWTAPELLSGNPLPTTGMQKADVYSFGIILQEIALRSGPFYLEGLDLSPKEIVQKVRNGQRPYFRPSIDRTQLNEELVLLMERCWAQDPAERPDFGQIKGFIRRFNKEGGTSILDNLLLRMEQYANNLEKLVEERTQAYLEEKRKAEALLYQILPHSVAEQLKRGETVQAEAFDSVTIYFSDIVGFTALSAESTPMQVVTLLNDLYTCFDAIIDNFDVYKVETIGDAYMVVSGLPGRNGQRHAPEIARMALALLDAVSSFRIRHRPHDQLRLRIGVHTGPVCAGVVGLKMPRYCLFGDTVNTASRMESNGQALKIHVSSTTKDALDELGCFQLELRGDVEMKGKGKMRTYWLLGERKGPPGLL
Parathyroid hormone/parathyroid hormone-related peptide receptor (Homo sapiens), sequence (Q03431 whole entry, looked up): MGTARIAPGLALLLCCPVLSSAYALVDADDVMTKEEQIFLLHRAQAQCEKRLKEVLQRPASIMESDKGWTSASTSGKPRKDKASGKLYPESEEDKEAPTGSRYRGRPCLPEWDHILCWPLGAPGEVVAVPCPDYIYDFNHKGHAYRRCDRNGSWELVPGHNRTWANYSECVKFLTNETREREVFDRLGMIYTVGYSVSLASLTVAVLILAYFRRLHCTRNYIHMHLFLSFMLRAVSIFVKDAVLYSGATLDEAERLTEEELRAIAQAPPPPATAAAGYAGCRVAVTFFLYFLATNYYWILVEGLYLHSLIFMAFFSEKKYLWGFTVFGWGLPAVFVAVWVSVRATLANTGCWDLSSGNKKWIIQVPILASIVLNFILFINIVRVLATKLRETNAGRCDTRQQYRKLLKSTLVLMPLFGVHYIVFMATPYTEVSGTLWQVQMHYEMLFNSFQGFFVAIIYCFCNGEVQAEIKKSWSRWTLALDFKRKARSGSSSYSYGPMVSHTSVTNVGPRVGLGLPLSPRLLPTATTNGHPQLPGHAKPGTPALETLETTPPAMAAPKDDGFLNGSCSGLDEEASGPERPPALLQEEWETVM
Nucleoprotein (Lymphocytic choriomeningitis virus (strain Armstrong)), sequence (P09992 whole entry, looked up): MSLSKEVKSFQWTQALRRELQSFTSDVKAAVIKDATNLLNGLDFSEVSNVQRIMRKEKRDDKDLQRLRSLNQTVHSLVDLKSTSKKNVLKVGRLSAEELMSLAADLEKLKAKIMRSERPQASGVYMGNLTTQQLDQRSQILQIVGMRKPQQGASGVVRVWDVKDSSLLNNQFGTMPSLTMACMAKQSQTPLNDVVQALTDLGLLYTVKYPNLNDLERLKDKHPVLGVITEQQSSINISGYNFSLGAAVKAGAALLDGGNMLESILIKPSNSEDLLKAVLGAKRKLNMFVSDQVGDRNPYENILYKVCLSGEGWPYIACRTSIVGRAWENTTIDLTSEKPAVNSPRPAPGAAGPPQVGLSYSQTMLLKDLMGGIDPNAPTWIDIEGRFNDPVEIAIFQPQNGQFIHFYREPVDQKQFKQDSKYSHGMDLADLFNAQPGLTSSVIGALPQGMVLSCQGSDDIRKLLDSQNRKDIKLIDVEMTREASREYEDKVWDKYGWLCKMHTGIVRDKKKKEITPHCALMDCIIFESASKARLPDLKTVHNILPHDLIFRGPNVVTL

For `CC(O)(CS(=O)(=O)c1ccc(F)cc1)C(=O)Nc1ccc(C#N)c(C(F)(F)F)c1` (stereo not given), the Potency entry in [1], in assay [2], in [3], in [4], in assay [9] and in [10] was “inactive” each time. Moreover, the Potency entry in [11] and in assay [12] was “inactive” each time. In addition, the outcome in assay [5], in [6], in [7] and in assay [8] was inactive. Besides, the Potency in assay [13] is 2.96 µM (active); in [14], 1.18 µM (active).

In the case of `CCCC(C)(COC(N)=O)COC(=O)NC(C)C` (stereo not given), the Potency entry in assay [15], in [1], in assay [16], in assay [2], in [3] and in assay [4] was “inactive” throughout. Besides, the Potency result in [9], in assay [10], in [11], in [12], in assay [17] and in assay [13] was “inactive” throughout. In addition, the Potency result in assay [18] and in assay [14] was “inactive” throughout. Moreover, the result in [8] was inactive.

Regarding `Fc1ccc(C(OCCN2CCN(CCCc3ccccc3)CC2)c2ccc(F)cc2)cc1`, the Potency was 10.5 µM (active) in assay [1]; 34.3 µM (active) in [9]; 30.6 µM (active) in assay [12]; 13.1 µM (active) in assay [17]; 23.5 µM (active) in assay [13]; 20.9 µM (active) and 16.8 µM (active) in assay [18]. Besides, the Potency in assay [14] is 14.8 µM (active). Further, the Potency entry in assay [2] and in assay [3] was “inactive” each time. In addition, the outcome in [5], in assay [6], in assay [7] and in assay [8] was inactive.

Take `CC[C@@H](CO)NC(=O)[C@@H]1C=C2c3cccc4c3c(cn4C)C[C@H]2N(C)C1`: the Potency in [1] is 20.6 µM (active). Also, the Potency result in assay [16], in [2], in [3], in [9], in assay [10] and in [11] was “inactive” throughout. In addition, the Potency entry in assay [12], in assay [17], in assay [13] and in [19] was “inactive” throughout. For the same compound, the result in assay [7] and in assay [8] was inactive.

Regarding `Cc1cccc(C)c1NC(=O)CN1CCCC1=O`, the Potency entry in [1], in assay [16], in assay [2], in [3], in [4] and in assay [9] was “inactive” throughout. Also, the Potency result in assay [10], in assay [11], in [12], in assay [17], in [13] and in assay [14] was “inactive” each time. Further, the outcome in [5], in assay [6], in [7] and in assay [8] was inactive.

`c1ccc2c(c1)OCC(C1=NCCN1)O2` (stereo not given): the Potency entry in assay [1], in assay [3] and in assay [17] was “inactive” each time. Further, the result in assay [5], in assay [6], in [7] and in assay [8] was inactive. The Potency was 14.1 µM (active) in assay [9], 26.6 µM (active) in assay [13], 13.3 µM (active) in assay [14] and 18.8 µM (active) in assay [19].

Regarding `Cc1ccc(S(=O)(=O)N[C@@H](CCCCN)C(=O)CCl)cc1`, the Potency result in [1], in assay [16], in assay [2], in assay [3], in assay [4] and in [9] was “inactive” each time. The Potency entry in assay [10], in [11], in [12], in assay [17], in assay [13] and in assay [18] was “inactive” in each case. In assay [14], the Potency result is “inactive”. In addition, the outcome in assay [5], in assay [6], in [7] and in assay [8] was inactive. In assay [19], the Potency is 21.1 µM (active).

The values are drawn from PubChem BioAssay (NCATS).
